{"source": "PubChem BioAssay", "key": {"[1]": {"test": "stimulators of nuclear beta-catenin in C2C12, primary screen, imaging, WNT3A-conditioned medium, mouse C2C12, NPC library (AID 1117326; in the data active means nuclear beta-catenin stimulation mostly above about 4.2%, no sharp cut-off; inactive means mostly below about 10%)", "conditions": "stronger effect = higher value"}, "[2]": {"test": "stimulators of insulin release from INS-1E, primary screen, cell-based, 5 mM glucose, NPC library (AID 1117329;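 active means compound raises insulin release from rat beta cells at 5 mM glucose, no numeric limit stated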)", "conditions": "rat INS-1E insulin secretion, at 10 µM, stronger effect = higher value"}, "[3]": {"test": "glucagon-like peptide 1 release enhancers, primary assay, NCI-H716 cell line, NPC library (AID 1117341;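 active means compound raises GLP1 secretion from the human gut endocrine cells, with no numeric limit stated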)", "conditions": "NCI-H716 cells, at 10 µM, stronger effect = higher value"}, "[4]": {"test": "liver-stage malaria parasite growth inhibition, primary screen, cell-based, HepG2, luciferase luminescence, HepG2 viability (AID 624349; in the data active means parasite load remaining mostly below about 12%, no sharp cut-off; inactive means mostly above about 10%;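 on all read-outs here: 100% = mean of DMSO negative control wells on the same plate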)", "conditions": "P. berghei liver stage in HepG2, luciferase luminescence, concentration not given here; parasite load remaining: stronger effect = lower value; viability: measured here: HepG2 viability without parasites"}, "[5]": {"test": "growth inhibition of GSK3B-pretreated HCT116 cells – cell-based, CellTiter-Glo, 0.2 to 20 µM (AID 1117336;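 active means compounds lowering colon cancer cell viability after pretreatment blocking the GSK3B kinase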)", "conditions": "HCT116 viability after GSK3B inhibitor, at 20 µM, stronger effect = higher value"}, "[6]": {"test": "inhibition of endothelial tube formation, primary screen, imaging, VEGF stimulated, CD31 staining, tube area, NPC library (AID 1117340;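 active means compound that reduces growth-factor-driven endothelial tube area in a mixed cell culture, no cutoff stated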)", "conditions": "VEGF-stimulated ADSC/ECFC co-culture, at 10 µM, stronger effect = higher value"}, "[7]": {"test": "HCT116 colon cancer cell growth inhibition, primary screen, CellTiter-Glo luminescence, NPC library (AID 1117342;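 active means compounds that lower survival of HCT116 colon cancer cells in the luminescence readout, no numeric limit stated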)", "conditions": "at 20 µM (top of the series)"}, "[8]": {"test": "CellTiter-Glo luminescent readout of SW480 viability loss, NPC library primary (AID 1117343;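 active means compounds that lower viability of the colon cancer cells in the luminescence readout, with no numeric limit stated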)", "conditions": "CellTiter-Glo luminescence; at 20 µM (top of the series)"}, "[9]": {"test": "decreased DLD-1 cellular survival, CellTiter-Glo luminescent readout, NPC compound collection, primary HTS (AID 1117346;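 active means compounds that lower survival of DLD-1 colon cancer cells in the luminescence readout, no cutoff given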)", "conditions": "DLD-1 viability, CellTiter-Glo luminescence; at 20 µM (top of the series)"}, "[10]": {"test": "sensitizers of A549 cells to miR-34 induction, primary screen, imaging, A549 dox-inducible miR-34, nuclei and caspase counts (AID 1347080)", "conditions": "A549 miR-34 inducible, Hoechst nuclei count, 48 h"}, "[11]": {"test": "hESC survival regulators, cell-based (AID 493140; call rule not given here;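 on all read-outs here: cells exposed to compounds for four days before counting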)", "conditions": "human embryonic stem cell survival screen; stronger effect = higher value"}, "[12]": {"test": "survival rescue of mitochondrial mutant cells in low glucose, primary screen, MELAS cybrids, Rieske KO mouse fibroblasts, CellTiter-Glo (AID 1508586;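 active means mean z-score across replicates of 1.96 or higher in either the MELAS or the Rieske mutant cell line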;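 on all read-outs here: z relative to plate mean and SD of compound and empty wells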)"}, "[13]": {"target": "NAD(+) hydrolase SARM1 (Homo sapiens) (UniProt Q6SZW1)", "sequence (Q6SZW1 whole entry, looked up)": "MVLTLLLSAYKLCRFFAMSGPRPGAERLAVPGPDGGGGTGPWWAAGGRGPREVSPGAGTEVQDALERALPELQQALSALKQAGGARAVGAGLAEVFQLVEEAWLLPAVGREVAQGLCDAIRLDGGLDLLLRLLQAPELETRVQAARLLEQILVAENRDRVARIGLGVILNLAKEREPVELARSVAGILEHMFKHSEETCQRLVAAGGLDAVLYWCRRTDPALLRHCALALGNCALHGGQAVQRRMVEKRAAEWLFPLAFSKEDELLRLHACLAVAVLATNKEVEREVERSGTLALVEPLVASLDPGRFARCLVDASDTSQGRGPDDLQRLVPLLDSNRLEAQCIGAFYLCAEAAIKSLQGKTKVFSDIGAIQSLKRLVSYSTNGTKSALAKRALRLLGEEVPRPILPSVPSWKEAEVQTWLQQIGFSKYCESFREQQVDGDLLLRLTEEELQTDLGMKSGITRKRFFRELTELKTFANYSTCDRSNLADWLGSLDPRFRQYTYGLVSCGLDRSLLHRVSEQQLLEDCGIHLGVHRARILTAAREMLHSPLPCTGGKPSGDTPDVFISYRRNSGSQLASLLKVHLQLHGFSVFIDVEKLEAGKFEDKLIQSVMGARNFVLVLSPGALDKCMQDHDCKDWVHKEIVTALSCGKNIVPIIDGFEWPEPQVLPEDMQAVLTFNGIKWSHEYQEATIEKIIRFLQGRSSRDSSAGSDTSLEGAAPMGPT", "test": "SARM1 TIR NADase inhibitors, cell lysate, NAD-Glo luminescence (AID 1508614;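 active means compound whose remaining NAD level is above about 45 nM, limit read from the data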)", "conditions": "SAM-TIR HEK293T lysate NADase, at 1 µM, stronger effect = higher value"}, "[14]": {"test": "polyglutamine-triggered caspase-3 activation inhibitors, cell-based (AID 1583)", "conditions": "polyglutamine-induced caspase-3 activation, cell assay; stronger effect = higher value;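 tested at 10 µM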"}, "[15]": {"test": "suppressors of polyQ aggregation in yeast, 75Q-TubU reporter (AID 1593)", "conditions": "Yeast 75Q polyglutamine aggregation reporter"}, "[16]": {"test": "inhibitors of mitochondrial cytochrome c release, biochemical, purified mitochondria (AID 1603);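 on all read-outs here: mouse liver mitochondria challenged with calcium chloride; signal normalized to the plate average as 100%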", "conditions": "stronger effect = lower value"}, "[17]": {"test": "differential killing of epithelial or mesenchymal cells, primary screen, imaging, PC-3E GFP, TEM4-18 mCherry, co-culture (AID 1345086;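 active means compounds killing one labelled cell type while sparing the other, by normalised counts and ratio limits, not self-fluorescent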;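 on all read-outs here: cells exposed to compound for 72 h before imaging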;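 on red/green cell ratio (normalised): normalised mesenchymal count divided by normalised epithelial count so high means epithelial killing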)", "conditions": "imaging cell counts, at 1 µM; for red/green cell ratio (normalised): actives lie on both sides"}, "[18]": {"system": "Aerobactin synthetase IucA (Klebsiella pneumoniae hvKP1)", "test": "Biochemical IucA enzyme inhibition primary screen of the Spectrum library (AID 1346200; call rule not given here;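 further: 100% = wells without compound and 0% = wells lacking enzyme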)", "conditions": "malachite green pyrophosphate, A620, at 8 µM, stronger effect = lower value"}, "[19]": {"target": "6-phosphogluconate dehydrogenase, decarboxylating (Homo sapiens) (UniProt P52209)", "sequence (P52209 whole entry, looked up)": "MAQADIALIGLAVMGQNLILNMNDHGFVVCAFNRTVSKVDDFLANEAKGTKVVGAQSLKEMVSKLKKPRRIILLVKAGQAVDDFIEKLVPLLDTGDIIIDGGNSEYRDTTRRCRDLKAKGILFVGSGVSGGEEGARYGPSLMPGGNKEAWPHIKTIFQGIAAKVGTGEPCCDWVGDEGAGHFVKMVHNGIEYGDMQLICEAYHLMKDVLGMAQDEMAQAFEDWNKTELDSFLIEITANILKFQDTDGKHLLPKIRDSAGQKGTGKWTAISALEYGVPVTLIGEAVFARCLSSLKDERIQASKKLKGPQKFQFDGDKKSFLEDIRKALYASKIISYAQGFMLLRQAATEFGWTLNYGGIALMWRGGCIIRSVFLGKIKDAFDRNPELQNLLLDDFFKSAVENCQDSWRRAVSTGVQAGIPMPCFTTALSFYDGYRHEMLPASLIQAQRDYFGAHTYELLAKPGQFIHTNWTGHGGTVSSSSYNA", "test": "6PGD enzyme inhibitors, primary screen, biochemical, human, recombinant enzyme, NADPH absorbance (AID 1159550;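 active means at least 20% inhibition of 6-phosphogluconate dehydrogenase activity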)", "conditions": "recombinant 6PGD, NADPH absorbance 341 nm; at 10 µM; stronger effect = higher value"}, "[20]": {"target": "Mitogen-activated protein kinase 7 (Homo sapiens) (UniProt Q13164)", "sequence (Q13164 whole entry, looked up, the tested form may be a part)": "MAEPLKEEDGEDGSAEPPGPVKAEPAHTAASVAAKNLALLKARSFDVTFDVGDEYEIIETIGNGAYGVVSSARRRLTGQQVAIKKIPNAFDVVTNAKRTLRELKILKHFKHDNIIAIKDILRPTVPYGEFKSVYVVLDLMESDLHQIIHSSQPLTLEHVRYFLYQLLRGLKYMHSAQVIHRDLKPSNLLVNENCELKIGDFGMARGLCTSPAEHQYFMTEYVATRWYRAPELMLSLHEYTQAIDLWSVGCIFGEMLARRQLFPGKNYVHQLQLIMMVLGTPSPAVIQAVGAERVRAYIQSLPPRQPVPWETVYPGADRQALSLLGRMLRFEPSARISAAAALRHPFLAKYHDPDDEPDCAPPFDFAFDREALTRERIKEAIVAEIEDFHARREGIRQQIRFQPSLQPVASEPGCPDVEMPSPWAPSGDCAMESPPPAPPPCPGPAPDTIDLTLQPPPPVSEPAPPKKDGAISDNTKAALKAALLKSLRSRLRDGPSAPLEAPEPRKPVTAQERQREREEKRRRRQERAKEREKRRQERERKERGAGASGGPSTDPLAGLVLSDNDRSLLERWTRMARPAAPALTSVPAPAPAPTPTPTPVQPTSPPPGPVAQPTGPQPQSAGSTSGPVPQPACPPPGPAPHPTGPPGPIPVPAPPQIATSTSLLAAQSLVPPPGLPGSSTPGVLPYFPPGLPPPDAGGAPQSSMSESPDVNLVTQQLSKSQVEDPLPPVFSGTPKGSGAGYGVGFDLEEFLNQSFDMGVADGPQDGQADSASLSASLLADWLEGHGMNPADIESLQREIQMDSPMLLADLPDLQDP", "test": "ERK5 transactivation activators in reporter cells, primary screen, cell-based, HTS (AID 1508626;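 active means luciferase signal above three times the same-plate solvent-only control wells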;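 further: luciferase driven by Gal4-ERK5 fusion binding five Gal4 sites before minimal TATA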)", "conditions": "HeLa Gal4-ERK5 transactivation, 18 h, at 5 µM, stronger effect = higher value"}, "[21]": {"conditions": "stronger effect = lower value, cell number ratio, induced over uninduced"}, "[22]": {"conditions": "measured here: relative caspase fold change +Dox/-Dox"}, "[23]": {"conditions": "measured here: total cells with miR-34 induction, stronger effect = lower value"}, "[24]": {"conditions": "measured here: total cells without miR-34 induction"}, "[25]": {"conditions": "MELAS cybrid survival, CellTiter-Glo 48 h, stronger effect = higher value"}, "[26]": {"conditions": "Rieske KO mouse fibroblast survival, CellTiter-Glo 72 h"}, "[27]": {"conditions": "measured here: epithelial PC-3E GFP cell survival"}, "[28]": {"conditions": "measured here: mesenchymal TEM4-18 mCherry cell survival"}}, "note": "Several values for one entry are separate records, joined by “and”; a condition that tells them apart may be missing. Equal entries are not always repeated. Activity calls are given as the source filed them.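 How the source made its calls, unless noted: active means compounds whose cell count with miR-34 switched on is under 0.7 times the count with it off; inactive means the rest.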"}
{"smiles": "COCC(C)N(C(=O)CCl)c1c(C)csc1C", "note": "(centres undefined)", "values": [{"measurement": "nuclear beta-catenin stimulation", "setting": "[1]; at 10 µM", "value": "0.5% (inactive)"}, {"measurement": "nuclear beta-catenin stimulation", "setting": "[1]; stimulation, at 2 µM", "value": 2.6, "unit": "%"}, {"measurement": "insulin secretion stimulation", "setting": "[2]", "value": "0.7% (inactive)"}, {"measurement": "GLP1 secretion stimulation", "setting": "[3]", "value": "-0.9% (inactive)"}]}
{"smiles": "COP(=S)(OC)Oc1cc(Cl)c(Cl)cc1Cl", "values": [{"measurement": "parasite load remaining", "setting": "[4]", "value": "48.6% (inactive)"}, {"measurement": "viability", "setting": "[4]", "value": 108, "unit": "%"}, {"measurement": "nuclear beta-catenin stimulation", "setting": "[1]; at 10 µM", "value": "2.5% (inactive)"}, {"measurement": "nuclear beta-catenin stimulation", "setting": "[1]; stimulation, at 2 µM", "value": -0.1, "unit": "%"}, {"measurement": "insulin secretion stimulation", "setting": "[2]", "value": "2.1% (inactive)"}, {"measurement": "viability decrease", "setting": "[5]", "value": "-23.4% (inactive)"}, {"measurement": "tube area decrease", "setting": "[6]", "value": "-3.6% (inactive)"}, {"measurement": "GLP1 secretion stimulation", "setting": "[3]", "value": "3.7% (inactive)"}, {"measurement": "inhibition of viability", "setting": "[7]", "value": "9.4% (inactive)"}, {"measurement": "viability decrease (inhibition)", "setting": "[8]", "value": "32% (inactive)"}, {"measurement": "viability decrease (inhibition)", "setting": "[9]", "value": "15.4% (inactive)"}, {"measurement": "fold change", "setting": "[10]; [21]", "value": "0.898 (inactive)"}, {"measurement": "fold change", "setting": "[10]; [22]", "value": 3.75}, {"measurement": "cell count", "setting": "[10]; [23]", "value": 12000}, {"measurement": "cell count", "setting": "[10]; [24]", "value": 13300}]}
{"smiles": "CCNCC(O)c1cccc(O)c1", "note": "(centres undefined)", "values": [{"measurement": "survival", "setting": "[11]", "value": "9.33 (inactive)"}, {"measurement": "parasite load remaining", "setting": "[4]", "value": "95% (inactive)"}, {"measurement": "viability", "setting": "[4]", "value": 69.4, "unit": "%"}, {"measurement": "nuclear beta-catenin stimulation", "setting": "[1]; at 10 µM", "value": "-1.1% (inactive)"}, {"measurement": "nuclear beta-catenin stimulation", "setting": "[1]; stimulation, at 2 µM", "value": 2.2, "unit": "%"}, {"measurement": "insulin secretion stimulation", "setting": "[2]", "value": "0.6% (inactive)"}, {"measurement": "viability decrease", "setting": "[5]", "value": "-11.3% (inactive)"}, {"measurement": "tube area decrease", "setting": "[6]", "value": "0.2% (inactive)"}, {"measurement": "GLP1 secretion stimulation", "setting": "[3]", "value": "-2.7% (inactive)"}, {"measurement": "inhibition of viability", "setting": "[7]", "value": "1.7% (inactive)"}, {"measurement": "viability decrease (inhibition)", "setting": "[8]", "value": "15.1% (inactive)"}, {"measurement": "viability decrease (inhibition)", "setting": "[9]", "value": "-2.7% (inactive)"}, {"measurement": "fold change", "setting": "[10]; [21]", "value": "0.936 (inactive)"}, {"measurement": "fold change", "setting": "[10]; [22]", "value": 0.593}, {"measurement": "cell count", "setting": "[10]; [23]", "value": 9690}, {"measurement": "cell count", "setting": "[10]; [24]", "value": 10400}, {"measurement": "z-score", "setting": "[12]; [25]", "value": "0.575 (inactive)"}, {"measurement": "z-score", "setting": "[12]; [26]", "value": 0.102}]}
{"smiles": "CN1C[C@H](CNC(=O)OCc2ccccc2)C[C@@H]2c3cccc4c3c(cn4C)C[C@H]21", "values": [{"measurement": "survival", "setting": "[11]", "value": "2.67 (inactive)"}, {"measurement": "z-score", "setting": "[12]; [25]", "value": "0.443 (inactive)"}, {"measurement": "z-score", "setting": "[12]; [26]", "value": 0.114}, {"measurement": "remaining NAD", "setting": "[13]", "value": "10 nM (inactive)"}]}
{"smiles": "CN(C)C(=S)SSC(=S)N(C)C", "values": [{"measurement": "inhibition", "setting": "[14]", "value": 37.5, "unit": "%"}, {"measurement": "score", "setting": "[15]", "value": 0.02}, {"measurement": "cytochrome c release ratio", "setting": "[16]", "value": 3.47}, {"measurement": "red/green cell ratio (normalised)", "setting": "[17]", "value": "1.29 (inactive)"}, {"measurement": "normalised cell number", "setting": "[17]; [27]", "value": 0.66}, {"measurement": "normalised cell number", "setting": "[17]; [28]", "value": 0.85}, {"measurement": "activity remaining", "setting": "[18]", "value": "97.7% (inactive)"}, {"measurement": "remaining NAD", "setting": "[13]", "value": "48 nM (active)"}]}
{"smiles": "COP(=S)(OC)Oc1ccc(Sc2ccc(OP(=S)(OC)OC)cc2)cc1", "values": [{"measurement": "red/green cell ratio (normalised)", "setting": "[17]", "value": "0.91 (inactive)"}, {"measurement": "normalised cell number", "setting": "[17]; [27]", "value": 1.08}, {"measurement": "normalised cell number", "setting": "[17]; [28]", "value": 0.98}, {"measurement": "activity remaining", "setting": "[18]", "value": "118% (inactive)"}]}
{"smiles": "c1ccc2c(c1)Sc1ccccc1N2CC1CN2CCC1CC2", "note": "(centres undefined)", "values": [{"measurement": "z-score", "setting": "[12]; [25]", "value": "-0.772 (inactive)"}, {"measurement": "z-score", "setting": "[12]; [26]", "value": -0.213}]}
{"smiles": "Cc1nccc2c1[nH]c1ccccc12", "values": [{"measurement": "survival", "setting": "[11]", "value": "12.2 (inactive)"}, {"measurement": "parasite load remaining", "setting": "[4]", "value": "94.4% (inactive) and 63.5% (inactive)"}, {"measurement": "viability", "setting": "[4]", "value": "116% and 79%"}, {"measurement": "inhibition", "setting": "[19]", "value": "-8.63% (inactive)"}, {"measurement": "red/green cell ratio (normalised)", "setting": "[17]", "value": "0.96 (inactive)"}, {"measurement": "normalised cell number", "setting": "[17]; [27]", "value": 0.91}, {"measurement": "normalised cell number", "setting": "[17]; [28]", "value": 0.87}, {"measurement": "activity remaining", "setting": "[18]", "value": "102% (inactive)"}, {"measurement": "fold change", "setting": "[10]; stronger effect = lower value", "value": "0.91 (inactive) and 0.859 (inactive)"}, {"measurement": "fold change", "setting": "[10]; [21]", "value": "0.856 (inactive)"}, {"measurement": "fold change", "setting": "[10]; [22]", "value": "1.74 and 1.56 and 1.32"}, {"measurement": "cell count", "setting": "[10]; [23]", "value": "8890 and 7490 and 7920"}, {"measurement": "cell count", "setting": "[10]; [24]", "value": "9780 and 8760 and 9220"}, {"measurement": "luciferase signal", "setting": "[20]", "value": "132 AU (inactive)"}]}
{"smiles": "O=C1CC[C@@]2(O)[C@H]3Cc4ccc(O)c5c4[C@@]2(CCN3CC2CC2)[C@H]1O5", "values": [{"measurement": "survival", "setting": "[11]", "value": "16.1 (inactive)"}, {"measurement": "inhibition", "setting": "[19]", "value": "9.6% (inactive)"}, {"measurement": "fold change", "setting": "[10]; stronger effect = lower value", "value": "0.971 (inactive) and 0.94 (inactive) and 0.843 (inactive)"}, {"measurement": "fold change", "setting": "[10]; [22]", "value": "1.34 and 1.14 and 0.908"}, {"measurement": "cell count", "setting": "[10]; [23]", "value": "11000 and 9230 and 9370"}, {"measurement": "cell count", "setting": "[10]; [24]", "value": "11300 and 9820 and 11100"}, {"measurement": "z-score", "setting": "[12]; [25]", "value": "0.477 (inactive) and 0.601 (inactive)"}, {"measurement": "z-score", "setting": "[12]; [26]", "value": "0.069 and -0.0949"}, {"measurement": "remaining NAD", "setting": "[13]", "value": "10 nM (inactive)"}, {"measurement": "luciferase signal", "setting": "[20]", "value": "48 AU (inactive)"}]}
